Results filed as inconclusive are left out. Calls of active or inactive are those of the source. The call rests on the fitted dose curve; in most records, active means well fitted inhibition curve with a large enough effect; inconclusive means small, poorly fitted or top-dose-only effect; inactive means flat fitted curve, though single readings scatter.
Target: Dual specificity protein kinase CLK4 (Homo sapiens) (UniProt Q9HAZ1)
Test: Confirmation Assay for Inhibitors of CDC-like Kinase 4 (Kinase-Glo Assay)
Settings: recombinant Clk4, Kinase-Glo ATP depletion luminescence; series mostly up to 47.7 µM
Procedure: NIH Molecular Libraries Probe Production Centers Network [MLPCN] NIH Chemical Genomics Center [NCGC] MLPCN Grant: 1R03MH084827-01 Assay Submitter (PI): Tom Misteli NCGC Assay Overview: Clk4 (Invitrogen, cat# PV3839) was assayed using ATP and the RS repeat peptide (AnaSpec cat # 61722) as substrates. Following the Clk4 reaction, the remaining ATP levels were detected using Promega Kinase-Glo technology wherein the remaining ATP from the kinase reaction is detected using Ultra-Glo luciferase and D-luciferin which generates a bioluminescence signal from the ATP.
NCGC Assay Protocol Summary: Two uL/well of substrate-buffer solution (100 uM RS peptide, 1 uM ATP, 25 mM Tris pH7.5, 10 mM MgCl2, 0.5 mM EGTA, 2.5 mM DTT, 0.01% Triton X-100 final concentration) was dispensed into 1536-well, assay plates (Greiner, solid white medium-binding plates) with Aurora Discovery BioRAPTR Flying Reagent Dispenser (FRD; Beckton-Dickenson). Using a Kalypsys pin tool equipped with a 1536-pin tool, 23 nL of compound solution was transferred to the assay plate. One uL/ well Clk4-buffer solution (25 nM Clk4, 25 mM Tris pH 7.5, 10 mM MgCl2, 0.5 mM EGTA, 2.5 mM DTT, 0.01% Triton X-100, final concentrations) was then added using the FRD yielding a total kinase reaction volume of 3 uL/ well. After 4.5 hours of room temperature incubation, 3 uL Kinase-Glo reagent was added for a final assay volume of 6 uL/ well. Luminescence was detected with the ViewLux plate reader (Perkin Elmer, Waltham, MA) after 5 min incubation using a 5 second exposure time and 2x binning.

Chain of Dual specificity protein kinase CLK4 (Homo sapiens) (Q9HAZ1 whole entry, looked up): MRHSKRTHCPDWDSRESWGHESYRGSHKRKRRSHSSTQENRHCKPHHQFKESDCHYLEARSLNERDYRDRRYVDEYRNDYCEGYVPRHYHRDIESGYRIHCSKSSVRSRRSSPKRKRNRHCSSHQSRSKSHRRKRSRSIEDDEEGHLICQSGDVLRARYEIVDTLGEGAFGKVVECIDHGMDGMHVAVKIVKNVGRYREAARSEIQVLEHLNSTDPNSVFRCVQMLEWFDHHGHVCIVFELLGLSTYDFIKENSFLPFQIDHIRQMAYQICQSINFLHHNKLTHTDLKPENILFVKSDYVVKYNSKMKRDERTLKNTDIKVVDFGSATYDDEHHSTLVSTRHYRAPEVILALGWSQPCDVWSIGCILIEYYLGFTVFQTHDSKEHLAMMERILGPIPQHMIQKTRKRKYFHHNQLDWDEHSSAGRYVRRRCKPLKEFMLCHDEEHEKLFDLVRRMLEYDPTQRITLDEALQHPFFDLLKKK

Potency, active:
Cc1cccc(-c2ccc3ncnc(NCc4cccs4)c3c2)c1 7080 nM
FC1(F)Oc2ccc(-c3ccc4ncnc(NCc5cccs5)c4c3)cc2O1 18400 nM
Cc1ccc(CNc2ncnc3ccc(-c4ccoc4C)cc23)o1 368 nM
Cc1csc(CNc2ncnc3ccc(-c4ccc5c(ccn5C)c4)cc23)c1 35500 nM
c1nc(OCc2cnc[nH]2)c2cc(-c3ccc4c(c3)OCO4)ccc2n1 6540 nM
Cc1occc1-c1ccc2ncnc(NCc3ncc[nH]3)c2c1 463 nM
c1cncc(CNc2ncnc3ccc(-c4ccco4)cc23)c1 6310 nM
Cc1csc(CNc2ncnc3ccc(-c4ccc5c(c4)OCO5)cc23)n1 37.7 nM
Clc1ccccc1-c1ccc2ncnc(NCc3cccnc3)c2c1 10000 nM
c1nc(NCCc2cnc[nH]2)c2ccc(-c3ccc4c(c3)OCO4)cc2n1 10600 nM
COc1cccc(-c2ccc3ncnc(NCc4cccc(F)c4)c3c2)c1 631 nM
Cc1csc(CNc2ncnc3ccc(-c4cccc(Cl)c4)cc23)c1 7940 nM
Cc1cccc(-c2ccc3ncnc(NCc4cc(C)cs4)c3c2)c1 14100 nM
c1cncc(CNc2ncnc3ccc(-c4ccc5c(c4)OCO5)cc23)c1 100 nM
Cc1csc(CNc2ncnc3ccc(-c4ccc5c(c4)OCCO5)cc23)c1 447 nM
CCN(CCc1cn(C)cn1)c1ncnc2ccc(-c3ccc4c(c3)OCO4)cc12 519 nM
c1coc(-c2ccc3ncnc(NCc4cccs4)c3c2)c1 823 nM
Clc1ccccc1-c1ccc2ncnc(NCc3cccs3)c2c1 7940 nM
Cc1csc(CNc2ncnc3cc(-c4ccc5c(c4)OCO5)ccc23)n1 8440 nM
Cc1cccc(CNc2ncnc3ccc(-c4ccc5c(ccn5C)c4)cc23)c1 39800 nM
COc1cccc(-c2ccc3ncnc(NCc4cccc(C)c4)c3c2)c1 891 nM
CCOC(=O)c1ccc(-c2ccc3ncnc(NCc4cccs4)c3c2)o1 116 nM
CCOC(=O)c1ccoc1-c1ccc2ncnc(NCc3ccc(C)o3)c2c1 5820 nM
c1cncc(-c2ccc3ncnc(NCc4ccc5c(c4)OCO5)c3c2)c1 6310 nM
Cc1occc1CNc1ncnc2ccc(-c3ccc4c(c3)OCO4)cc12 47.5 nM
CCCN(Cc1cccs1)c1ncnc2ccc(-c3ccc4c(c3)OCO4)cc12 116 nM
Cn1ccc2cc(-c3ccc4ncnc(NCc5cccnc5)c4c3)ccc21 12600 nM
c1nc(NCc2ccoc2)c2cc(-c3ccc4c(c3)OCO4)ccc2n1 37.7 nM
OCc1ccc(-c2ccc3ncnc(NCCc4cnc[nH]4)c3c2)o1 733 nM
COc1cccc(-c2ccc3ncnc(NCc4cccs4)c3c2)c1 519 nM
Cc1ccc(CNc2ncnc3ccc(-c4ccc5c(c4)OCO5)cc23)s1 189 nM
Cc1ccc(CNc2ncnc3cc(-c4ccc5c(c4)OCO5)ccc23)o1 5980 nM
Cc1cccc(CNc2ncnc3ccc(-c4cccc(Cl)c4)cc23)c1 14100 nM
Cc1nc(CNc2ncnc3ccc(-c4ccc5c(c4)OCO5)cc23)cs1 47.5 nM
CCn1cnc(CCN(C)c2ncnc3ccc(-c4ccc5c(c4)OCO5)cc23)c1 1300 nM
Cc1nc(CNc2ncnc3ccc(-c4sc(C)nc4C)cc23)cs1 1640 nM
O=C(O)c1ccc(-c2ccc3ncnc(NCCc4cnc[nH]4)c3c2)o1 923 nM
c1coc(CCNc2ncnc3ccc(-c4ccc5c(c4)OCO5)cc23)c1 59.8 nM
c1nc(NCC2CCCO2)c2ccc(-c3ccc4c(c3)OCO4)cc2n1 (stereo not given) 8440 nM

Potency, inactive:
Cc1csc(CNc2ncnc3ccc(-c4ccco4)cc23)c1

From PubChem BioAssay AID1970 (National Center for Advancing Translational Sciences (NCATS), 2009)
